Data on 35 compounds can be found in PubChem BioAssay (Tox21).

Unmarked numbers belong to inactive results. Records with an inconclusive call do not appear. Activity calls are given as the source filed them. The call rests on the fitted dose curve.
On the % scale 0 is the no-effect control and ±100 the full control effect.

Acetylcholinesterase (Homo sapiens), sequence (P22303 whole entry, looked up): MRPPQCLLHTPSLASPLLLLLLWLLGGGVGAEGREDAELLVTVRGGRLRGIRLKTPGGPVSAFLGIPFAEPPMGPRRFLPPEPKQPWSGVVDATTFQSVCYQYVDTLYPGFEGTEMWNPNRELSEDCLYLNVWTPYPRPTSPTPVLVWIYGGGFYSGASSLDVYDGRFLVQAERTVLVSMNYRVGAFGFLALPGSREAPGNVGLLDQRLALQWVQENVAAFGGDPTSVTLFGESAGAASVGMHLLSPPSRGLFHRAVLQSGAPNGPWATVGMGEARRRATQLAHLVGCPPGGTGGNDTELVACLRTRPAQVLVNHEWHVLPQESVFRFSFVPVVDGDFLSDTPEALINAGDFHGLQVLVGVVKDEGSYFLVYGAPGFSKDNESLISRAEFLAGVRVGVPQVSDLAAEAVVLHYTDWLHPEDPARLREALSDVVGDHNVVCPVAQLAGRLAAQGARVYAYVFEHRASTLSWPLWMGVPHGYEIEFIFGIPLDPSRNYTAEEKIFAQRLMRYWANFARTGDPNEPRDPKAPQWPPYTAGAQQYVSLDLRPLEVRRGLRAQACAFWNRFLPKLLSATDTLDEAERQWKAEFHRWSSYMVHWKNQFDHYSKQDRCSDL

For one assay, the target named is Acetylcholinesterase (Homo sapiens) (UniProt P22303). As to the kind of experiment: Acetylcholinesterase (AChE) small molecule antagonists: fluorescence cell-based qHTS assay (AID 1347398). Further: nearly all actives have a fitted effect of over 50% in size. As to conditions: SH-SY5Y cells; Potency: AChE activity; outcome: AChE activity; series mostly up to 115 µM; activity change, negative = inhibition: at the top concentration. In short, it runs like this:
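SH-SY5Y cells (2000/well), attached overnight, incubated with compound 30 min at 37 C. Acetylthiocholine plus Thiolite Green then added for 40 min at room temperature. Thiocholine fluorescence (Ex/Em 490/520 nm) reports cellular AChE activity.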
Take `CCN(CCO)CCn1c(Cc2ccccc2)nc2c1c(=O)n(C)c(=O)n2C`: the “activity change, negative = inhibition” value is -2.67% [at 53.7 µM].
In the case of `CC(C)C(C)(N)C#N` (stereo not drawn), the “activity change, negative = inhibition” value was -0.713%.
Consider `O=P(O)(O)CN(CP(=O)(O)O)CP(=O)(O)O`, for which the Potency result is “inactive”.
As for `Cc1ccc(Cl)c(O)c1`, the “activity change, negative = inhibition” value is 0.61% [at 53.7 µM].
On the same count and under the same terms, next, `C/C=C/CC#N`: 5.94%.
The same measure, in the same setting: next, `ClCCCCCCCl`: 3.59%.
The same measure, in the same setting: the same measure for `CCCCCCC(=O)CCCCCC/C=C/C[C@@H](O)[C@H](O)[C@@](N)(CO)C(=O)O`: -0.579% [at 23.8 µM].
Consider `O=C1C2CC=CCC2C(=O)N1SC(Cl)(Cl)Cl` (stereo not drawn), for which the “activity change, negative = inhibition” value is 0.266%.
Same read-out and setting: next, `N#CN`: 2.45% [at 293 µM]; `CN=CNc1ccc(C)cc1C`: 5.27%.
As to `C=CCc1cc(OC)c2c(c1)OCO2`, the “activity change, negative = inhibition” value is -0.19%.
As to `CN(C)CCc1c[nH]c2cccc(OP(=O)(O)O)c12`, the “activity change, negative = inhibition” value was -1.06%.
`NCCOS(=O)(=O)O`: the “activity change, negative = inhibition” value was 2.01%.
Turning to `C[C@H]1CCCC(=O)CCC/C=C/c2cc(O)cc(O)c2C(=O)O1`, the Potency result was “inactive”.
For the compound `CC(C)NCC(O)c1ccc([N+](=O)[O-])cc1` (stereo not drawn), the “activity change, negative = inhibition” value was 15.2% [at 53.7 µM].
Still for that read-out and setting: next, `c1ccc2c(c1)CCNC2`: -10.5%; `CC(C)(C)NC[C@H](O)c1ccc(O)cc1Cl`: -20.5% [at 53.7 µM]; `OP(O)c1ccccc1`: 0.4%.

Another assay has the same target. As to the kind of experiment: Acetylcholinesterase (AChE) small molecule antagonists: enzyme-based qHTS assay with human liver microsomes (AID 1347399). Further: nearly all actives have a fitted effect of over 60% in size. Conditions: Potency: qHTS inhibition; outcome: qHTS inhibition; series mostly up to 115 µM; activity change, negative = inhibition: at the top concentration. In short, it runs like this: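 Recombinant human AChE (50 mU/mL in the enzyme mix) and human liver microsomes (0.25 mg/mL final) were preincubated with compound and NADPH (0.25 mg/mL final) for 30 min at 37 C. Acetylthiocholine/DTNB was then added; thiocholine was read colorimetrically after 10 min at room temperature.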
Background: qHTS replaces the single test concentration by a dilution series.
In the case of `[O-][Br+2]([O-])O`, the “activity change, negative = inhibition” value is 0.492% [at 53 µM].
Still for that read-out and setting: next, `CCOP(=S)(OCC)SCCl`: 0.625%; `CCC(C)C(C)(COC(N)=O)COC(N)=O` (stereo not drawn): -0.304% [at 53 µM].
As for `ClC1=C(Cl)C2(Cl)C(CBr)CC1(Cl)C2(Cl)Cl` (stereo not drawn), the Potency entry is “inactive”.
With `CCOC1Oc2ccc(OS(C)(=O)=O)cc2C1(C)C` (stereo not drawn), the “activity change, negative = inhibition” value is 0%.
As to `CC(C)(N)Cc1ccc(Cl)cc1`, the “activity change, negative = inhibition” value was -1.06% [at 53 µM].
Take `CCOC(=O)CC(SP(=S)(OC)OC)C(=O)OCC` (stereo not drawn): the Potency result is “inactive”.
`O=C/C=C/c1ccco1`: the “activity change, negative = inhibition” value was -1.15%.
On the same count and under the same terms, next, `COc1cc(CCN)cc(OC)c1OC`: 0.188%.
In the case of `CNC(=O)NC(O)C(Cl)(Cl)Cl` (stereo not drawn), the “activity change, negative = inhibition” value is -1.34% [at 53 µM].
With `O=C(NC(O)C(Cl)(Cl)Cl)NC(O)C(Cl)(Cl)Cl` (stereo not drawn), the “activity change, negative = inhibition” value is -0.295% [at 53 µM].
The same measure, in the same setting: the same measure for `O=C(O)CBr`: -0.81%; for `CC(C)[C@]12CC(=O)[C@H](C)[C@H]1C2`: 1.65%; for `CN(C)C(=O)Oc1cc(OC(=O)N(C)C)cc(C(O)CNC(C)(C)C)c1` (stereo not drawn): 0.168% [at 53 µM].
The same measure, in the same setting: the same measure for `C=C(C)[C@H]1CN[C@H](C(=O)O)[C@H]1CC(=O)O`: -1.18% [at 53 µM].
As for `CC(C)(O)C(Cl)(Cl)Cl`, the “activity change, negative = inhibition” value was 0.972% [at 53 µM].
Still for that read-out and setting: next, `Cn1c(CCCC(=O)O)nc2cc(N(CCCl)CCCl)ccc21`: -1.12% [at 53 µM]; `CCN(CCO)CCn1c(Cc2ccccc2)nc2c1c(=O)n(C)c(=O)n2C`: -0.667% [at 53 µM].
Still for that read-out and setting: next, `CC(C)C(C)(N)C#N` (stereo not drawn): 0%.
For `O=P(O)(O)CN(CP(=O)(O)O)CP(=O)(O)O`, the Potency result was “inactive”.
With `Cc1ccc(Cl)c(O)c1`, the “activity change, negative = inhibition” value is 0.443% [at 53 µM].
For `C/C=C/CC#N`, the “activity change, negative = inhibition” value is -1.37%.
On the same count and under the same terms, the same measure for `ClCCCCCCCl`: -0.306%; for `CCCCCCC(=O)CCCCCC/C=C/C[C@@H](O)[C@H](O)[C@@](N)(CO)C(=O)O`: -0.169% [at 23.6 µM].
On the same count and under the same terms, next, `O=C1C2CC=CCC2C(=O)N1SC(Cl)(Cl)Cl` (stereo not drawn): 0.0873%.
As to `N#CN`, the “activity change, negative = inhibition” value was -2.2% [at 300 µM].
For the compound `CN=CNc1ccc(C)cc1C`, the “activity change, negative = inhibition” value was -0.487%.
Turning to `C=CCc1cc(OC)c2c(c1)OCO2`, the “activity change, negative = inhibition” value is -2.38%.
Regarding `CN(C)CCc1c[nH]c2cccc(OP(=O)(O)O)c12`, the “activity change, negative = inhibition” value is 5.09%.
As for `NCCOS(=O)(=O)O`, the “activity change, negative = inhibition” value was -0.306%.
Take `C[C@H]1CCCC(=O)CCC/C=C/c2cc(O)cc(O)c2C(=O)O1`: the Potency entry was “inactive”.
With `CC(C)NCC(O)c1ccc([N+](=O)[O-])cc1` (stereo not drawn), the “activity change, negative = inhibition” value is 0.147% [at 53 µM].
On to `c1ccc2c(c1)CCNC2`, for which the “activity change, negative = inhibition” value is -0.341%.
On to `CC(C)(C)NC[C@H](O)c1ccc(O)cc1Cl`, for which the “activity change, negative = inhibition” value was -1% [at 53 µM].
Same read-out and setting: next, `OP(O)c1ccccc1`: -1.19%.
